Records with an inconclusive call do not appear. The source made the active and inactive calls. The call rests on the fitted dose curve; in most records, active means well fitted activation curve with a large enough effect; inconclusive means small, poorly fitted or top-dose-only effect; inactive means flat fitted curve, though single readings scatter. Starred links: 1 amine or outer side, 2 acyl side, 3 side chain; linkers in the order of their positions; H or OH if unused. Positions of bridges follow the written chain, without caps; N, C: chain ends. Non-standard residues stand in square brackets, D forms with d. Residues, ends and D or L forms follow the SMILES beside them. ξ: configuration not given here. *: point of attachment. X3 = C[C@@H](Oc1ccc([C@H](N[*:1])C(=O)[*:2])cc1)[C@]1(/C=C\C(=O)[*:3])CO1; d(aIle) = CC[C@H](C)[C@@H](N)C(=O)O; X2 = CC(C)[C@@H](O)C(C)C(=O)*; ξNMeF = CNC(Cc1ccccc1)C(=O)O; ξT = CC(O)C(N)C(=O)O; ξS = NC(CO)C(=O)O
assay: qHTS for Activators of p53 Stress Response Pathway screened against the NCATS CANVASS Library (AID 1347388); conditions: p53RE-bla HCT-116, beta-lactamase reporter, 16 h; series mostly up to 46.1 µM; activation: at the top concentration; on activation: 0% is about no effect
From the text: Natural products and their derivatives continue to be wellsprings of nascent therapeutic potential. However, many laboratories have limited resources for biological evaluation, leaving their previously isolated or synthesized compounds largely or completely untested. To address this issue, the Canvass library of natural products was assembled (https://tripod.nih.gov/canvass), in collaboration with academic and industry researchers, for quantitative high-throughput screening (qHTS) across a diverse set of cell-based and biochemical assays. The pure (>85% purity by liquid chromatography/mass spectrometry [LC/MS]) Canvass library of 346 natural products were submitted by 45 academic laboratories and companies around the world. We collected pure natural products to circumvent deconvolution and structure elucidation due to time and resource limitations. The library was formatted into 1536-well plates and evaluated in 50 qHTS (in an 11-pnt concentration series) bioassays with broad scope of disease-relevant mechanisms. The resulting data set from 50 different assays was then systematically analyzed to identify overall trends and specific natural products with interesting biological activities. Reported herein are the results of each individual qHTS and their corresponding assay protocol. This assay measures compound activation of the p53 signaling pathway in cells using a beta-lactamase reporter gene. The p53RE-bla HCT-116 cell line (Invitrogen) contains a stably integrated beta-lactamase reporter gene under control of the p53 response elements. The activation of the report gene under culture conditions can be detected by fluorescence intensity. National Center for Advancing Translational Sciences (NCATS), Rockville, MD National Institute of Health (NIH), Bethesda, Maryland
p53-screen protocol: 1. In black-clear bottom 1536-well plate, 5 uL of p53RE-bla HCT-116 cell suspension was dispensed using a Multidrop Combi (Thermo Fisher Scientific) at a final concentration of 4000 cells / well. 2. The assay plates were incubated for 5 hours at 37C, 5% CO2. 3. […] of compounds (in DMSO; columns 5-48), vehicle control DMSO, and positive control were pin transferred into the assay plates using the Kalypsis pin tool (Wako USA) equipped with a 1536-well pin heads. This yields a final CANVASS compound concentration of 0.4 nM - […]. 4. The assay plates were incubated for 16 hours at 37C, 5% CO2. 5. After incubation, 1 uL of CCF4 dye was added per well using the BioRAPTR dispenser 6. The plates were incubated for 2 hours at room temperature. 7. The fluorescence readout was obtained using the EnVision microplate reader (PerkinElmer) equipped with a 405 nm excitation and 460 nm and 530 nm emission filters. The ratio of 460 nm / 530 nm readout was calculated and used for data analysis. 8. To access cellular viability and compound toxicity, 4 uL of CellTiter-Glo was added to the wells using the BioRAPTR dispenser. 9. The assay plates were further incubated for 30 minutes at room temperature. 10. Luminescence signal was obtained using the ViewLux plate reader (PerkinElmer) using the clear emission filter and 1x binning, 2 second exposure settings.
Potency means the concentration at half of the fitted maximal effect.

Compound | activation | Potency
CCCC[C@@H]1CC[C@H]2CCCC(CCCO)N12 (some centres not stated) | 1.48% (inactive) | 
CCCCC1CC[C@H]2CCCC(CCC)N12 (some centres not stated) | -0.304% (inactive) | 
CC(C)CC1C(=O)O[C@H](C(C)C)C(=O)N(C)C(CC(C)C)C(=O)O[C@@H](C(C)C)C(=O)N(C)C(CC(C)C)C(=O)O[C@H](C(C)C)C(=O)N(C)C(CC(C)C)C(=O)O[C@@H](C(C)C)C(=O)N1C (some centres not stated) | 14.7% (inactive) | 
CO[C@@H](/C=C/CC/C=C/C(=O)O)[C@@H](O)[C@H](C)/C=C(\C)[C@H](O)[C@H](C)C(=O)CCCC1CC(=O)NC(=O)C1 | 1.63% (inactive) | 
C/C=C(\C)C(=O)O[C@@H]1[C@@H](O)[C@@H]2O[C@H]3[C@H](O[C@@H](CCCCC)CCCCCCC(=O)CCC(=O)OC[C@@H](O2)[C@H]1OC(=O)/C=C/c1ccccc1)O[C@H](C)[C@H](OC(C)=O)[C@@H]3O | 9.84% (inactive) | 
CO[C@H]([C@@H](C)[C@H]1O[C@]1(C)C[C@H](C)/C=C/C=C(\C)[C@H]1O[C@@H](CC(=O)O)CC[C@@H]1C)[C@@H](C)O |  | 0.0148 µM (active)
C=CC(C)(C)[C@@]12C[C@H]3C(=O)N/C(=C\c4cnc[nH]4)C(=O)N3[C@@H]1Nc1ccccc12 | -1.57% (inactive) | 
O[C@H]1C=C[C@@]23CCN(Cc4cc5c(cc42)OCO5)[C@@H]3C1 | 1.11% (inactive) | 
C1=C2CCCN[C@H]2C2CC1[C@H]1CCCCN1C2 (some centres not stated) | 3.07% (inactive) | 
C=CC(C)(C)[C@@]12C[C@H]3C(=O)N/C(=C/c4cnc[nH]4)C(=O)N3[C@@H]1Nc1ccccc12 | 0.178% (inactive) | 
c1ccc2nc3c(cc2c1)[nH]c1ccccc13 | 17.1% (inactive) | 
C[N+](C)(C)CCc1c[nH]c2ccccc12 | 4.33% (inactive) | 
CCCC[C@@H](C)/C=C1/CN2CCC[C@H]2[C@@](C)(O)[C@@H]1O | -1.74% (inactive) | 
C[C@]12CC(O)C3[C@@H](CC[C@@H]4C[C@@H](O)CC[C@]34CO)[C@@]1(O)CC[C@@H]2C1=CC(=O)OC1 (some centres not stated) | 8.89% (inactive) | 
CC[C@]12C=CCN3CC[C@]4(C(=C(C(=O)OC)C1)Nc1ccccc14)[C@@H]32 | -3.2% (inactive) | 
C/C(=C\[C@H](C)C(=O)C[C@H](O)CC1CC(=O)NC(=O)C1)[C@@H]1OC(=O)/C=C/CC/C=C/C=C/[C@@H]1C | -15.9% (inactive) | 
C=C[C@]12C=CCN3CC[C@@]4(c5ccccc5NC(=O)[C@@H]4C1)[C@@H]32 | 9.79% (inactive) | 
C[C@]12CCC3[C@@H](CC[C@@H]4C[C@@H](O)CC[C@]34CO)[C@@]1(O)CC[C@@H]2C1=CC(=O)OC1 (some centres not stated) | 3.06% (inactive) | 
C=C[C@H]1CN2CCc3c([nH]c4cccc(OC)c34)[C@@H]2C[C@@H]1/C(=C\OC)C(=O)OC | -3.89% (inactive) | 
COC1C(O)C(C)OC(OC2C(Oc3cccc4c(O)c5c(=O)oc6ccc(C)c7c(=O)oc(c34)c5c67)OC(C)C(O)C2O)C1O (configuration not stated) |  | 10.5 µM (active)
CO[C@@]12c3c(C)cc(O)c4c(=O)occ(c34)C(=O)[C@@H]1[C@]13COC(=O)c4c(O)cc(C)c(c41)C(=O)[C@H]2[C@@H]3OC(C)=O | 1.59% (inactive) | 
CC[C@H]1CN2CCc3c([nH]c4cccc(OC)c34)[C@@H]2C[C@@H]1/C(=C\OC)C(=O)OC | -6.05% (inactive) | 
C/C=C1/CN2CC[C@@]34c5ccccc5N(C)[C@@H]3[C@@H]2C[C@@H]1[C@H]4C(=O)OC | -5.04% (inactive) | 
CC[C@@H]1CN2CCC3(Nc4cccc(OC)c4C3=O)[C@@H]2C[C@@H]1/C(=C\OC)C(=O)OC (some centres not stated) | 4.21% (inactive) | 
CO[C@H]1[C@H](O[C@H]2CC[C@]3(C=O)[C@H]4CC[C@]5(C)[C@@H](C6=CC(=O)OC6)CC[C@]5(O)[C@@H]4CC[C@]3(O)C2)O[C@H](C)[C@H](O)[C@@H]1OC | -7.62% (inactive) | 
C/C=C1/CN2CC[C@]34C(=C(C(=O)OC)[C@H]1C[C@H]23)Nc1ccccc14 | 1.13% (inactive) | 
CC[C@H](C)[C@H]1NC(=O)[C@@H](NC(=O)C(C)[C@H](O)C(C)C)[C@@H](C)OC(=O)C2COC(=O)CNC(=O)/C=C\[C@]3(CO3)[C@@H](C)Oc3ccc(cc3)[C@H](NC1=O)C(=O)N(C)C(Cc1ccccc1)C(=O)NC(C(C)O)C(=O)N2 (some centres not stated) (X2-T[d(aIle)][X3][ξNMeF][ξT][ξS]; ester 1-C; linker 3-6 via G) | 1.96% [at 27.5 µM] (inactive) | 

— PubChem BioAssay (NCATS)
